A selection: hits, their analogues and other compounds. The true share with any hit is near 1.7%.
LYPLA2 inh: LYPLA2 inhibitors, primary screen, counter-screen for PME1 inhibitor project, biochemical, fluorescence polarization, FP-Rh probe ABPP | actives 0.38% (n = 320,000) | recombinant LYPLA2 | inhibition, % at 5.9 µM | Acyl-protein thioesterase 2 (Homo sapiens), O95372;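 active means inhibition above the screen-wide mean plus 3 SD, limit set per campaign, cut at about 26% in these data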
Target sequence (O95372 whole entry, looked up): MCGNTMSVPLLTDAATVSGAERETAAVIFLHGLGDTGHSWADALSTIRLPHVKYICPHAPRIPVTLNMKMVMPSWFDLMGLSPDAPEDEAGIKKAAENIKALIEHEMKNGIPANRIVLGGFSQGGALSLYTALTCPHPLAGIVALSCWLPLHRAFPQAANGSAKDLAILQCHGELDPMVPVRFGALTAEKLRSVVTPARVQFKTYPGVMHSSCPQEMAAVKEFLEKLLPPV
PREPL inh: PREPL enzyme inhibitors, primary screen, biochemical, fluorescence polarization; Prolyl endopeptidase-like (Homo sapiens), Q4J6C6; recombinant PREPL, fluorescence polarization activity-based probe; inhibition, % at 5.96 µM; actives 0.68% (n = 320,000); in the data active means inhibition above about 43%
Rin1 Abl inh: inhibitors of Rin1-Abl protein binding, primary screen, biochemical, TR-FRET; actives 0.4% (n = 360,000); inhibition, % at 7.35 µM; AID 588664, 2011; Tyrosine-protein kinase ABL1 (Homo sapiens) + Ras and Rab interactor 1 (Homo sapiens), …; in the data active means inhibition above about 5%, passing the limit was not always enough
LYPLA1 counter: LYPLA1 inhibitors, primary screen, counter-screen for PME1 inhibitor project, biochemical, fluorescence polarization, FP-Rh probe ABPP | Acyl-protein thioesterase 1 (Homo sapiens), O75608 | recombinant LYPLA1 | inhibition, % at 5.9 µM | actives 0.16% (n = 320,000);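 active means inhibition above the mean of all tested compounds plus 3 SD, set per campaign, cut at about 14% in these data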;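 further: inhibitors block serine hydrolase probe labeling of LYPLA1 so polarization falls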
Target sequence (O75608 whole entry, looked up): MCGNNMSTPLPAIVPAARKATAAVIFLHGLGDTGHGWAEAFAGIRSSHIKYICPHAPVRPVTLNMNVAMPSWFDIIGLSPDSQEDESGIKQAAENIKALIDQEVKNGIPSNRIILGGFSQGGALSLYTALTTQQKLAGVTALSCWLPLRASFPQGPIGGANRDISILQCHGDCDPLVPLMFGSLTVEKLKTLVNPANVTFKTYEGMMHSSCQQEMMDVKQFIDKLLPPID
Hck Nef HTS: inhibitors of Nef-activated human Hck kinase, primary screen, biochemical, Z-Lyte FRET, 384-well, Hck-YEEI; Recombinant Hck-YEEI plus Nef, Z-Lyte FRET kinase assay; inhibition, % at 20 µM; actives 0.68% (n = 220,000); AID 463187, 2010;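 active means Hck-Nef kinase inhibition above about 50%, limit read from the data; inactive means inhibition below that limit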
p97 ATPase inh: inhibitors of human p97 ATPase, primary screen, biochemical; Transitional endoplasmic reticulum ATPase (Homo sapiens), P55072; recombinant p97 ATPase, Kinase-Glo ATP luminescence, 3 h; inhibition, % at 8 µM; actives 0.42% (n = 220,000); AID 1481, 2009; in the data active means inhibition above about 15%
Rin1 Abl conf: Rin1-Abl binding inhibitor retest, confirmation, biochemical, TR-FRET. purified proteins. inhibition, % at 7.35 µM. AID 602124, 2011. actives 49% (n = 1,300). shares compounds with Rin1 Abl inh
GFP quench: GFP fluorescence inhibitors and quenchers, artefact control for Rin1-Abl interaction inhibitor project, biochemical | inhibition, % at 6.75 µM | inhibitors/quenchers counterscreen | actives 8.5% (n = 1,300) | shares compounds with Rin1 Abl inh;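 further: ABL1-eGFP fusion protein alone without its partner RIN1-SBP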
GFP quench dose: GFP fluorescence inhibitors and quenchers, dose response, artefact control for Rin1-Abl interaction inhibitor project, biochemical; shares compounds with Rin1 Abl inh; GFP fluorescence interference/quenching counterscreen; IC50, µM; 230 tested, under 10 active; AID 602182, 2012; call rule not given here;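 further: ABL1-eGFP fusion protein alone without its RIN1 binding partner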
Of the large screens only hits and unclear results are named; the others gave an inactive call (follow-up assays come after a bar, where shown); ! = a repeat was not active. Unless noted, no stated cut-off is given here; in the data, active means inhibition above about 6.5%; inactive means the rest.

CCOC(=O)CCCCCC(=O)Nc1ccc2c(c1)C(=O)N([C@H](C)CO)C[C@H](C)[C@@H](CN(C)C(=O)Nc1ccc(OC)cc1)O2	Rin1 Abl inh 16 (no result: LYPLA2 inh, LYPLA1 counter, Hck Nef HTS, p97 ATPase inh) | Rin1 Abl conf 13 | GFP quench inactive
CCC1=C(c2cc(OC)c(OC)c(OC)c2)C2(CCCC2)C(=O)O1	none (no result: Hck Nef HTS, p97 ATPase inh)
O=C(Cn1cnc2ccccc2c1=O)Nc1nc2ccccc2s1	none
C[C@H](CO)N1C[C@H](C)[C@@H](CN(C)S(=O)(=O)c2ccc(F)cc2)Oc2ccc(NC(=O)C3CC3)cc2C1=O	Rin1 Abl inh 14 (no result: LYPLA2 inh, LYPLA1 counter, Hck Nef HTS, p97 ATPase inh) | Rin1 Abl conf 14 | GFP quench inactive
CCN(CC)c1ccc(C=NN2CCCCCC2)cc1	Rin1 Abl inh 33 (no result: LYPLA2 inh, PREPL inh, LYPLA1 counter, Hck Nef HTS, p97 ATPase inh) | Rin1 Abl conf inactive | GFP quench inactive
CC1O[C@@H](OC2C(O)C(O)C(CO)O[C@H]2OC2C[C@]3(C)C(CC(O)C4[C@@H]([C@]5(C)CC[C@@H](C(C)(C)O)O5)CC[C@]43C)[C@@]3(C)CCC(O)C(C)(C)C23)C(O)C(O)C1O (stereo not given in full)	none (no result: LYPLA2 inh, LYPLA1 counter, Hck Nef HTS, p97 ATPase inh)
CCOC(=O)N1CCN(CCC(=O)Nc2ccc(C)c(Br)c2)CC1	Rin1 Abl inh 5.6 | Rin1 Abl conf inactive | GFP quench inactive
C[C@H](CO)N1C[C@H](C)[C@@H](CN(C)Cc2ccc(-c3ccccc3)cc2)Oc2c(NS(=O)(=O)c3cccs3)cccc2C1=O	Rin1 Abl inh 16 (no result: LYPLA2 inh, LYPLA1 counter, Hck Nef HTS, p97 ATPase inh) | Rin1 Abl conf 16 | GFP quench inactive
CCOc1cc(/C=C2/C(=N)N3C(=NC2=O)SN=C3S(=O)(=O)CC)ccc1OC(=O)c1ccco1	none (no result: Hck Nef HTS, p97 ATPase inh)
COc1ccc(S(=O)(=O)N(C)C[C@H]2Oc3ccc(NC(=O)CCC(F)(F)F)cc3C(=O)N([C@H](C)CO)C[C@@H]2C)cc1	Rin1 Abl inh 16 (no result: LYPLA2 inh, LYPLA1 counter, Hck Nef HTS, p97 ATPase inh) | Rin1 Abl conf 15 | GFP quench inactive
CCOc1ccccc1NC(=O)CSc1ccc(-c2sc(C)nc2C)nn1	none (no result: Hck Nef HTS, p97 ATPase inh)
COc1ccc(/C=C/C(=O)Oc2ccc(C)c(C)c2)cc1OC	none
O=C1Nc2cccnc2N(C(=O)CCl)c2ccccc21	Rin1 Abl inh 43 (no result: Hck Nef HTS, p97 ATPase inh) | Rin1 Abl conf inactive | GFP quench inactive
Cc1cc(OCC(=O)Nc2ccc(N3CCN(C(=O)c4ccco4)CC3)cc2)cc(C)c1Cl	none
C[C@H](NS(=O)(=O)c1ccc2c(c1)OCCCO2)C(=O)N1CCN(c2ccc(F)cc2)CC1	none (no result: Hck Nef HTS, p97 ATPase inh)
CCOC(=O)N1CCN(CCC(=O)Nc2cccc(Br)c2)CC1	Rin1 Abl inh 6.2! | Rin1 Abl conf inactive | GFP quench inactive
COC(=O)c1ccc(Cn2c(C)c(C(=O)NCc3ccco3)sc2=O)o1	none (no result: LYPLA2 inh, PREPL inh, LYPLA1 counter, Hck Nef HTS, p97 ATPase inh)
O=C(Cc1ccc(NC2=NC3CS(=O)(=O)CC3S2)cc1)NCCc1ccccc1 (stereo not given)	Rin1 Abl inh 6.5 (no result: Hck Nef HTS, p97 ATPase inh) | Rin1 Abl conf inactive | GFP quench inactive
COc1ccc(-n2nc(C(=O)Nc3ccc4c(c3)OCO4)c3c4ccccc4n(C)c3c2=O)cc1	none
C[C@@H]1CCCCO[C@@H](CN(C)S(=O)(=O)c2cccs2)[C@@H](C)CN([C@H](C)CO)C(=O)c2cc(NS(=O)(=O)c3ccccc3)ccc2O1	Rin1 Abl inh 69 (no result: LYPLA2 inh, PREPL inh, LYPLA1 counter, Hck Nef HTS, p97 ATPase inh) | Rin1 Abl conf 67 | GFP quench inactive | GFP quench dose inactive
Cc1onc(-c2ccccc2Cl)c1C(=O)NCc1ccc(F)cc1	none (no result: Hck Nef HTS, p97 ATPase inh)
CC1CN(C(=O)c2ccccc2NS(=O)(=O)c2ccc(Cl)cc2)CC(C)O1 (stereo not given)	none (no result: LYPLA2 inh, LYPLA1 counter, Hck Nef HTS, p97 ATPase inh)
CCOC(=O)CCCCCC(=O)Nc1ccc2c(c1)CC(=O)N([C@H](C)CO)C[C@@H](C)[C@H](CN(C)Cc1ccc3c(c1)OCO3)O2	Rin1 Abl inh 16 (no result: LYPLA2 inh, LYPLA1 counter, Hck Nef HTS, p97 ATPase inh) | Rin1 Abl conf 18 | GFP quench inactive | GFP quench dose inactive
O=C(CNC(=O)N1CC(=O)Nc2ccccc21)NCc1ccccc1Cl	none (no result: Hck Nef HTS, p97 ATPase inh)
C[C@H](NC(=O)c1ncn2c1c(=O)[nH]c1ccc(Br)cc12)c1ccccc1	Rin1 Abl inh 7.9 (no result: LYPLA2 inh, PREPL inh, LYPLA1 counter, Hck Nef HTS, p97 ATPase inh) | Rin1 Abl conf inactive | GFP quench inactive
Cc1ccc(C)c2c1N(Cc1ccccc1)C(=O)C21OCCO1	none (no result: Hck Nef HTS, p97 ATPase inh)
C[C@H](CO)N1C[C@H](C)[C@@H](CN(C)Cc2ccncc2)Oc2c(NC(=O)c3ccncc3)cccc2C1=O	Rin1 Abl inh 9.3 (no result: LYPLA2 inh, LYPLA1 counter, Hck Nef HTS, p97 ATPase inh) | Rin1 Abl conf 9.5 | GFP quench inactive

Screens: PubChem BioAssay, several laboratories
